Results: PubChem BioAssay
Activity calls are given as the source filed them.

Experiments:
[1] = small molecules captured by biotinylated probe aFSTL3 – biochemical, small-molecule microarray, fluorescence 635/667, stem cell growth factor project, primary screen (AID 1064); settings: higher = more signal;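 further: measures binding of the biotinylated anti-FSTL3 antibody to printed compounds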
[2] = binders from COS7 lysate, DM2A8 probe, primary screen, torsin A project, cell lysate, small-molecule microarray, fluorescence 635/667 (AID 1065); settings: higher = more signal, COS7 lysate expressing mutant human TOR1A
[3] = small molecules captured by biotinylated probe aFGF2 – biochemical, small-molecule microarray, fluorescence 635/667, stem cell growth factor project, primary screen (AID 1067); settings: higher = more signal;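 further: measures binding of biotinylated aFGF2 protein to printed compounds on slides; z-score merges feature fluorescence and signal-to-noise across triplicate slides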
[4] = small molecules captured by biotinylated probe aFGF10 – biochemical, small-molecule microarray, fluorescence 635/667, stem cell growth factor project, primary screen (AID 1071); settings: higher = more signal;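 further: score merges 667 nm spot intensity and signal to noise from triplicate slides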
[5] = target: Neurogenic locus notch homolog protein 2 (Homo sapiens) (UniProt Q04721); experiment: small molecules binding Notch2 protein – biochemical, small-molecule microarray, 635 nm fluorescence, stem cell growth factors, primary screen (AID 1073); settings: higher = more signal
[6] = target: Pro-neuregulin-1, membrane-bound isoform (Homo sapiens) (UniProt Q02297); experiment: small molecules binding neuregulin-1 protein – biochemical, small-molecule microarray, fluorescence 635/667, psychiatric disease protein project, primary screen (AID 1075); settings: NRG1 binding, 635 nm fluorescence, higher = more signal;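 further: score combines 667 nm spot fluorescence with signal to noise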
Sequence of Pro-neuregulin-1, membrane-bound isoform (Homo sapiens) (Q02297 whole entry, looked up, the tested form may be a part, canonical isoform): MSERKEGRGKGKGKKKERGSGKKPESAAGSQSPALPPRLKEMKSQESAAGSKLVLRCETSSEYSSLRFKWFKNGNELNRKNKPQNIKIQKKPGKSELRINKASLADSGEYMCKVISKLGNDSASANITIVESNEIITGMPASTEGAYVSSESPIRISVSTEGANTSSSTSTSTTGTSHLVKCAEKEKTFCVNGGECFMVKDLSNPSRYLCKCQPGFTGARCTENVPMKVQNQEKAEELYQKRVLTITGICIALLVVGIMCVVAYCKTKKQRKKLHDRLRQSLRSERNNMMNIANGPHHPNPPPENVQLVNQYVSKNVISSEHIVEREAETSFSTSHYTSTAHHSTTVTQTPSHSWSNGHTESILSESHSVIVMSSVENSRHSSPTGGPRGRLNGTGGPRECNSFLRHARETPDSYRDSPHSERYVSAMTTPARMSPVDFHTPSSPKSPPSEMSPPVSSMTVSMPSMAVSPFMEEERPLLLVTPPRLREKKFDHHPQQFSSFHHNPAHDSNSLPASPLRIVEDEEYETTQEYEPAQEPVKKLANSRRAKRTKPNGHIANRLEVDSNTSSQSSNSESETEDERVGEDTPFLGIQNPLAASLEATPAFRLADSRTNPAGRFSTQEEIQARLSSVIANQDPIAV

[7] = tested on: Neuregulin-1 EGF-like domain; experiment: small molecules binding NRG1 EGF domain – biochemical, small-molecule microarray, 635 nm fluorescence, primary screen (AID 1081); settings: higher = more signal;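 further: binding of the protein to compounds printed on small-molecule microarray slides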
[8] = FRG1 expression reporter modulators in myotubes – cell-based, C2C12 myotubes, firefly/Renilla luciferase, luminescence, FRG1 inhibition for FSHD, primary screen (AID 1084); settings: FRG1 promoter luciferase, higher = more signal, called active from +8 up or from −8 down
[9] = small molecules captured by biotinylated probe aFST – biochemical, small-molecule microarray, fluorescence 635/667, stem cell growth factor project, primary screen (AID 1086); settings: higher = more signal;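 further: score merges 667 nm fluorescence with signal-to-noise of each printed compound spot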
[10] = binders of probe aHhip on microarray, primary screen, stem cell growth factor project, biochemical, small-molecule microarray, fluorescence 635/667 (AID 1087); settings: higher = more signal;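 further: score merges spot fluorescence at 667nm with spot signal to noise ratio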
[11] = tested on: PRMT1 (protein arginine N-methyltransferase 1); experiment: small molecules binding arginine methyltransferase PRMT1 – biochemical, small-molecule microarray, 635 nm fluorescence, primary screen (AID 1088); settings: higher = more signal;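 further: binding of Prmt1 protein to compounds spotted on small-molecule microarray slides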
[12] = growth effects on S. cerevisiae YJM789 – YJM789 clinical isolate, OD600, 24 h, basal, primary screen (AID 1089); settings: higher = more signal, called active from +8 up or from −8 down;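 further: growth of clinical yeast isolate S. cerevisiae YJM 789 seeded 1000 cells per well; test concentration not given here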
[13] = S. pombe growth modifiers, basal conditions – strain 972, OD600, 24 h, no modulator, primary screen (AID 1090);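 further: basal condition with compound alone and no growth modifier present; test concentration not given here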; settings: S. pombe 972 growth, higher = more signal, called active from +8 up or from −8 down
[14] = budding yeast growth modifiers under rapamycin – strain BY4716, OD600, 96 h, primary screen (AID 1091); further: test concentration not given here; settings: S. cerevisiae BY4716 + rapamycin, higher = more signal, called active from +8 up or from −8 down
[15] = target: Torsin-1A-interacting protein 2 (Homo sapiens) (UniProt Q8NFQ8); experiment: small molecules binding lysate-expressed LULL1 – cell lysate, human LULL1 lysate, 635/667 nm fluorescence, primary screen (AID 1092); settings: small-molecule microarray, hLULL1 lysate binding, 635 nm fluorescence; higher = more signal;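 further: probe is lysate of COS7 cells overexpressing human LULL1; score merges per-feature 667 nm fluorescence with signal-to-noise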
Sequence of Torsin-1A-interacting protein 2 (Homo sapiens) (Q8NFQ8 whole entry, looked up): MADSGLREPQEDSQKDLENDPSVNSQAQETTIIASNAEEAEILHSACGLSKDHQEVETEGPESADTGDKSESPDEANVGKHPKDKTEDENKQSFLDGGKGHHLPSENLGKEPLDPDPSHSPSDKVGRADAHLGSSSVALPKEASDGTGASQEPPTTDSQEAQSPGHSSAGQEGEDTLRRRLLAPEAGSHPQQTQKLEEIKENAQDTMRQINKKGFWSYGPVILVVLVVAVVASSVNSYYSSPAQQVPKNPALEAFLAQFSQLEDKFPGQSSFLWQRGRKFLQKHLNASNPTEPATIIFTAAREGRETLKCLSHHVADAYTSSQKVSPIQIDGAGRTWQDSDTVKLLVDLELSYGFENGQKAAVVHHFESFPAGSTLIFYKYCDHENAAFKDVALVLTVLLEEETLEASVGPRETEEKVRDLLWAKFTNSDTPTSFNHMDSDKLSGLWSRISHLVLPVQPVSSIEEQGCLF

[16] = optical density change of DRC41 E. coli – strain DRC41, OD650, 24 h, E. coli filamentation project, primary screen (AID 1093);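 further: MC1000 strain lacking acrAB efflux and sulA so SOS filamentation is blocked; test concentration not given here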; settings: E. coli DRC41 growth, higher = more signal, called active from +8 up or from −8 down
[17] = probe aLefty2 binding to arrayed compounds – biochemical, biotinylated probe, 635/667 nm fluorescence, primary screen (AID 1094); settings: small-molecule microarray, higher = more signal;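 further: score merges spot fluorescence near 667 nm with spot signal-to-noise ratio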
[18] = tested on: Noggin (protein binding on small-molecule microarray); experiment: small molecules binding Noggin protein – biochemical, 635/667 nm fluorescence, primary screen (AID 1095); settings: 635 nm fluorescence, higher = more signal;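 further: score merges 667 nm feature fluorescence with signal to noise over triplicate slides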
[19] = target: Neurogenic locus notch homolog protein 3 (Homo sapiens) (UniProt Q9UM47); experiment: small molecules binding NOTCH3 protein – biochemical, 635/667 nm fluorescence, primary screen (AID 1096); settings: small-molecule microarray, 635 nm fluorescence, higher = more signal
Sequence of Neurogenic locus notch homolog protein 3 (Homo sapiens) (Q9UM47 whole entry, looked up): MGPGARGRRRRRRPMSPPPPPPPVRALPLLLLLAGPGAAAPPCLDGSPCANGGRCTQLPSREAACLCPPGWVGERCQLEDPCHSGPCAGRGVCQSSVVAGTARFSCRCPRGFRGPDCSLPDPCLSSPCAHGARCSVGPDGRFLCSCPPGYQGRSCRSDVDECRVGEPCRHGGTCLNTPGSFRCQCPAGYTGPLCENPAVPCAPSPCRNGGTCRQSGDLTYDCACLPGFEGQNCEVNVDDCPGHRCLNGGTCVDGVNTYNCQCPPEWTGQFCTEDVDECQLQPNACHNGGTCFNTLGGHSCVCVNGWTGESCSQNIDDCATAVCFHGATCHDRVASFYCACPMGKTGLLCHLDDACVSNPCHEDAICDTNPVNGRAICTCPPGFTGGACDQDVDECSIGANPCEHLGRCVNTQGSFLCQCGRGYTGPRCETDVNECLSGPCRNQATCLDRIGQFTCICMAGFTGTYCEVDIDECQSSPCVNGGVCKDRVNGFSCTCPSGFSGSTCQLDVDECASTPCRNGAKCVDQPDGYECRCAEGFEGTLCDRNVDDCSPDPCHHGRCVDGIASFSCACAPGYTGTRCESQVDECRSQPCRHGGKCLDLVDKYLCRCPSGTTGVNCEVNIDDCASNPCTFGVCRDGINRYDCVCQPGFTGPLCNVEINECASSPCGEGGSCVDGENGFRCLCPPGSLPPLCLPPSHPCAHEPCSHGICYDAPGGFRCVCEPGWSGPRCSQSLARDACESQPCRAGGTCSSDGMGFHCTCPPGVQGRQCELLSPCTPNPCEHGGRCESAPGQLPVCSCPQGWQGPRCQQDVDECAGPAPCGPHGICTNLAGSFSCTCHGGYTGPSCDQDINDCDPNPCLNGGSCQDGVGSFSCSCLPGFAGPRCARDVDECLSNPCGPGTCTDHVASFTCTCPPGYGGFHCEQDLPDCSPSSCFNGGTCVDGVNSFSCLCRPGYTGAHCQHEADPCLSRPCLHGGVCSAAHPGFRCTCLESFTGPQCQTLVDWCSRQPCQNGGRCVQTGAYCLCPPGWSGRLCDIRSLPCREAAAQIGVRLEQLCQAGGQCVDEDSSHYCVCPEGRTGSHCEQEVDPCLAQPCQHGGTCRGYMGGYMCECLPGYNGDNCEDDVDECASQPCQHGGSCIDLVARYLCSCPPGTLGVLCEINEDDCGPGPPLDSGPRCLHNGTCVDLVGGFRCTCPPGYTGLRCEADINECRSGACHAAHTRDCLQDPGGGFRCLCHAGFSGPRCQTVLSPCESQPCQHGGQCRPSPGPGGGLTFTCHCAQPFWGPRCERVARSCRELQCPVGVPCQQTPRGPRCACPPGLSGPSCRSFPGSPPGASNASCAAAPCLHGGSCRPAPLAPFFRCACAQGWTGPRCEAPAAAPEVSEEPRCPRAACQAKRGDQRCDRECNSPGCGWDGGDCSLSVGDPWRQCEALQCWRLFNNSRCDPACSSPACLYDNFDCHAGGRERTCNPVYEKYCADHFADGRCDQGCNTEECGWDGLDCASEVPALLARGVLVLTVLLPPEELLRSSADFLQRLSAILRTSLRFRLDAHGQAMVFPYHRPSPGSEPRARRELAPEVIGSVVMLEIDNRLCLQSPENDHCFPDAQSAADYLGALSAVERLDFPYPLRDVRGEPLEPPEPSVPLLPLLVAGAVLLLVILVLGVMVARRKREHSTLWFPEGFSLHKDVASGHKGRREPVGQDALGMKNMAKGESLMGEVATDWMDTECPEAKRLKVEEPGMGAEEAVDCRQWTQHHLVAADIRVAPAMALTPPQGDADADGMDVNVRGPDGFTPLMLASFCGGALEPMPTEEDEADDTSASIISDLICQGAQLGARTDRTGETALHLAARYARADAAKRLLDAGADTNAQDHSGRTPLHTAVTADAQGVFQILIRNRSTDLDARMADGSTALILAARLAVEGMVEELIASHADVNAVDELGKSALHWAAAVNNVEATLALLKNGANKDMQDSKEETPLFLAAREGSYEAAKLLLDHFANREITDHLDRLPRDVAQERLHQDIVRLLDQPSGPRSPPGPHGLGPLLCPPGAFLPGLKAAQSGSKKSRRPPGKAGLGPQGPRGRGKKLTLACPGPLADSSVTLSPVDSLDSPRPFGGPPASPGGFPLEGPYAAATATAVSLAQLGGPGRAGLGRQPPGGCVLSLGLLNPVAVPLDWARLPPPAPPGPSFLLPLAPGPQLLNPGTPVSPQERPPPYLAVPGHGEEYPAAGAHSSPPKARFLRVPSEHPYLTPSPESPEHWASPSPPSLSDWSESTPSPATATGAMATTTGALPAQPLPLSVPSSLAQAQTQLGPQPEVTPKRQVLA

[20] = probe aEGFR binding to arrayed compounds – biochemical, biotinylated probe, 635/667 nm fluorescence, primary screen (AID 1097); settings: small-molecule microarray, higher = more signal;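 further: probe is a biotinylated anti-EGFR antibody binding compounds printed on slides; score combines fluorescence near 667 nm and signal to noise of each spot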

Row | Compound | composite z-score [1] | composite z-score [2] | composite z-score [3] | composite z-score [4] | composite z-score [5] | composite z-score [6] | composite z-score [7] | z-score [8] | composite z-score [9] | composite z-score [10] | composite z-score [11] | z-score [12] | z-score [13] | z-score [14] | composite z-score [15] | z-score [16] | composite z-score [17] | composite z-score [18] | composite z-score [19] | composite z-score [20]
1 | COCCOC(=O)N1C(=O)[C@@]2(c3cc(C#CCNC(N)=O)ccc31)[C@H](c1ccc(OCCO)cc1)N1[C@H](c3ccccc3)[C@H](c3ccccc3)OC(=O)[C@H]1[C@@H]2C(=O)N1CCN(c2ncccn2)CC1 | 0.496 | 0.287 | -0.0478 | 0.748 | 1.04 | 0.37 | 0.482 | -0.0699 (inactive) | 0.974 | -0.173 | 1.43 | 1.22 (inactive) | 0.423 (inactive) | 4.72 (inactive) | 2.1 | 0.338 (inactive) | 0.456 | 1.35 | 1.1 | -0.0424
2 | C=CCNC(=O)[C@H]1[C@@H]2C(=O)O[C@@H](c3ccccc3)[C@@H](c3ccccc3)N2[C@@H](c2ccc(O)cc2)[C@]12C(=O)N(C(=O)OCCOC)c1ccc(C#CC3(O)CCCCCC3)cc12 | 0.228 | 0.494 | 0.0789 | 0.875 | 0.793 | 1.2 | 1.27 | 0.168 (inactive) | 0.229 | 0.142 | 1.55 | 0.729 (inactive) | -0.932 (inactive) | 0.943 (inactive) | 2.45 | 1.87 (inactive) | 0.0026 | 0.147 | 0.838 | 0.0638
3 | O=C(Nc1cc(Br)ccc1C(=O)NCc1cccc(O)c1)c1ccccc1 | -0.0036 | 0.296 | -0.0144 | 0.478 | 0.708 | 1.95 | 1.15 | -1.07 (inactive) | 0.395 | -0.318 | 1.45 | 1.06 (inactive) | -2.4 (inactive) | 0.537 (inactive) | 2.5 | 2.81 (inactive) | -0.0291 | -0.0072 | 0.275 | -0.0947
4 | CN(C)C(=O)[C@]1(Cc2ccccc2N=[N+]=[N-])N=C(c2ccc(OCCCO)cc2)O[C@@H]1c1ccccc1CN=[N+]=[N-] | -0.144 | 0.937 | 0.122 | 0.794 | 1.51 | 1.8 | 1.19 | 0.643 (inactive) | 0.745 | -0.0994 | 1.5 | -2.13 (inactive) | -0.393 (inactive) | 0.545 (inactive) | 3.51 | 0.35 (inactive) | 0.0262 | 0.821 | 1.02 | -0.0509
5 | CCCC[C@@H](O)C1=C(COc2ccccc2)Cn2c(=O)n(-c3ccccc3)c(=O)n2[C@H]1CO | -0.353 | -0.0302 | -0.118 | 0.0467 | -0.239 | -0.21 | -0.851 | -1.83 (inactive) | -0.512 | 0.0274 | 0.0063 | -2.31 (inactive) | -1.82 (inactive) | -1.17 (inactive) | 0.94 | 1.87 (inactive) | -0.285 | -0.376 | -0.88 | -0.229
